Only some compounds are listed: those with a hit (about 3% of all), similar ones and a draw of the others.
TRAIL sens C8 – viability loss with TRAIL in NB7+C8 cells, primary screen, TRAIL sensitizer project, cell-based, ATPlite luminescence | 1% of 360,000 active | inhibition (viability loss, TRAIL sensitization), % at 10 µM;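 active means compounds causing at least 50% loss of cell viability in the single-dose screen, relative to plate controls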
SENP8 block-1 – SENP8 protease inhibitors, primary screen, biochemical, luminescence. Sentrin-specific protease 8 (Homo sapiens), Q96LD8. purified SENP8, Z-RLRGG-aminoluciferin cleavage. inhibition, % at 10 µM. 1.2% of 330,000 active. AID 2540, 2010; in the data active means inhibition above about 50%
SENP8 block-2 – human SENP8 protease inhibitors, primary screen, biochemical, fluorescence, Nedd8 protein substrate, uHTS; Sentrin-specific protease 8 (Homo sapiens), Q96LD8; recombinant SENP8; inhibition, % at 20 µM; 0.64% of 360,000 active; AID 602440, 2012; in the data active means inhibition mostly above about 40%, no sharp cut-off; inactive means mostly below about 27%
SENP6 block – SENP6 protease inhibitors, primary screen, biochemical, luminescence, uHTS; inhibition, % at 10 µM; Sentrin-specific protease 6 (Homo sapiens), Q9GZR1; AID 2599, 2010; 1.8% of 330,000 active; Recombinant SENP6 catalytic domain, aminoluciferin luminescence;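 active means inhibition above about 50% at the single tested dose, limit read from the data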
PPC-1+TRAIL kill – compounds killing PPC-1 cancer cells with TRAIL present, primary screen, TRAIL potentiator project, ATPLite luminescence, uHTS. PPC-1 cells + TRAIL, ATPLite viability luminescence. cell killing (% activity), % at 4 µM or 5 µM. 0.41% of 220,000 active;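 active means cell killing above 50% in the first pass at 4 µM, then a duplicate retest at 5 µM averaging 50% or more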
SENP7 block – SENP7 protease inhibitors, primary screen, biochemical, luminescence, uHTS. recombinant SENP7, Z-RLRGG-aminoluciferin luminescence, 40 min. 1.5% of 330,000 active. AID 434973, 2010. Sentrin-specific protease 7 (Homo sapiens), Q9BQF6. inhibition, % at 5 µM;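 active means inhibition above about 50% at the single test dose, limit read from the data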
Target sequence (Q9BQF6 706-1050 limits assumed): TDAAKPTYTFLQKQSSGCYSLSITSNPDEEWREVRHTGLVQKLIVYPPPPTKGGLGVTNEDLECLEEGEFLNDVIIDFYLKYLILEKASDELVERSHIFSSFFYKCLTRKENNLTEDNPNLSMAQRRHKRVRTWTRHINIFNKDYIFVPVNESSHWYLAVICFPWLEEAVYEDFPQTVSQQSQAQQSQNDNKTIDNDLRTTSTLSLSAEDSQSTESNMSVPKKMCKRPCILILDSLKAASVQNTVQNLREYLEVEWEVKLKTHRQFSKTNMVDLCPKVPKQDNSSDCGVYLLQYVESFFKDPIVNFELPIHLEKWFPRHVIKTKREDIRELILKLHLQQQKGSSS
SENP8 confirm – SENP8 protease inhibitors, retest, confirmation, biochemical, luminescence, single concentration; shares compounds with SENP7 block; Recombinant SENP8, Z-RLRGG-aminoluciferin luminescence, 60 min; inhibition, % at 12.5 µM; 40% of 6,200 active; AID 488912, 2010;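 active means mean inhibition across replicates above about 50%, limit read from the data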
SENP6 conf – SENP6 protease inhibitors, confirmation, biochemical, luminescence, single concentration; 58% of 6,200 active; recombinant SENP6, Z-RLRGG-aminoluciferin luminescence; shares compounds with SENP7 block; inhibition, % at 12.5 µM; AID 488915, 2010
SENP7 confirm – SENP7 protease inhibitors, retest, confirmation, biochemical, luminescence, single concentration | 69% of 6,200 active | recombinant SENP7, Z-RLRGG-aminoluciferin luminescence, 40 min | shares compounds with SENP7 block | inhibition, % at 12.5 µM | AID 488917, 2010
Casp3 SENP sel – caspase-3 protease inhibitors, confirmation, selectivity assay for SENP inhibitor project, biochemical, single concentration | shares compounds with SENP7 block | purified caspase-3, Z-DEVD-aminoluciferin luminescence, 60 min | inhibition, % at 12.5 µM | 60% of 6,200 active;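 active means mean inhibition above about 50%, limit read from the data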
Target sequence (P42574 28-227 limits assumed): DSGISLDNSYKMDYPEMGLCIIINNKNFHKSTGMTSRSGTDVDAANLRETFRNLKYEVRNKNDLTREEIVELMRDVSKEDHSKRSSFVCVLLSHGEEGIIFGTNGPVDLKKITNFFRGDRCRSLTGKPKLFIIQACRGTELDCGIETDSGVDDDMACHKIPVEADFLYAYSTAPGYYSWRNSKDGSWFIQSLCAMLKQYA
SENP luc ctr – interferes with luciferase luminescence in SENP counter-screen; shares compounds with SENP7 block; Pre-incubated SENP8/Z-RLRGG-aminoluciferin, luciferase luminescence interference; inhibition, % at 12.5 µM; 39% of 6,200 active;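 active means mean inhibition above about 50% when retested at one dose, limit read from the data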
Hits are given with their value; - = inactive; . = no result given.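 How the source made its calls, unless noted: active means mean inhibition above about 50% in the one-dose retest (limit read from the data); inactive means the rest.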

SMILES	TRAIL sens C8	SENP8 block-1	SENP8 block-2	SENP6 block	PPC-1+TRAIL kill	SENP7 block	SENP8 confirm	SENP6 conf	SENP7 confirm	Casp3 SENP sel	SENP luc ctr
O=C(NCc1ccc(F)cc1)C(=O)NCC1OCCCN1S(=O)(=O)c1cccs1 (stereo not drawn)	-	-	-	-	.	-	.	.	.	.	.
COc1ccc(/C=C2\SC(=S)N(CCC(=O)Nc3cccc(C(=O)O)c3)C2=O)cc1	-	53	-	62	.	-	-	-	-	-	-
O=c1c2c(nc3cc(-c4ccccc4)[nH]n13)CCC2	-	-	-	57.2	-	-	-	-	-	-	-
Cc1cccc2c1OCC/C2=N\NC(=O)COc1ccccc1Cl	-	-	-	-	-	73	-	-	-	-	-
COc1cccc(N=NC2C(=O)N(C(N)=S)N=C2C)c1 (stereo not drawn)	-	79	-	85	.	68	71	86	98	91	-
CCOc1cc(C2NN=C(c3ccccc3)S2)ccc1OCc1ccccc1Cl (stereo not drawn)	-	-	-	66.3	-	-	53.2	-	83.9	68.9	58.5
CC(C)c1c(C(=O)Nc2ccccc2)c(-c2ccccc2)c(-c2ccc(F)cc2)n1CC[C@@H](O)C[C@@H](O)CC(=O)O	-	.	-	.	.	.	.	.	.	.	.
CON1C(=O)C(=O)N(OC)C(C)(C)C1(C)C	-	-	-	-	-	-	.	.	.	.	.
COc1ccc2cc(C(=O)N3CCc4ccccc43)[nH]c2c1	-	52.5	-	86.3	.	92.6	-	-	-	-	-
CSc1cccc(NC(=O)Nc2ccccc2C(N)=O)c1	-	64	-	77	-	78	-	64	87	63	-
COc1ccc(Cc2nc3ccc(C(=O)NC4CCOC4)cc3o2)cc1 (stereo not drawn)	-	-	-	-	.	-	.	.	.	.	.
Cc1ccc(-c2cn3cccc(C)c3n2)cc1	-	.	-	.	-	.	.	.	.	.	.
COc1ccc(C(=O)Nc2ccc(N3CCCCC3)cc2)cc1Br	-	-	-	-	-	68	-	-	-	-	-
CCOC(=O)c1cc(NC(=O)Nc2ccccc2Cl)c(C)nc1C	-	-	-	-	-	-	.	.	.	.	.
COc1ccc(C(=O)NN/C(=N/S(=O)(=O)c2ccc(C)cc2)c2ccccc2)cc1	-	54.0	-	87.7	-	78.3	68.7	64.3	88.3	69.9	72.7
O=C(N/N=C/c1ccc(N2CCOCC2)s1)c1ccc(O)cc1	-	.	-	.	.	.	.	.	.	.	.
O=C(O)c1ccc(OS(=O)(=O)c2ccc(Cl)s2)c(Cl)c1	-	-	-	56	.	-	-	-	61	54	60
Cc1ccc(-c2nnc(-c3ccccc3)c(-c3ccccc3)n2)cc1	-	-	-	-	-	-	.	.	.	.	.
Clc1ccc(-c2nnc(-c3ccco3)o2)cc1	-	52	-	63	-	73	-	-	59	54	-
COc1ccc(C(=O)Nc2nnc(-c3ccco3)s2)cc1	59	78	-	88	-	95	-	-	-	-	-
O=C(Nc1ccc(Cl)cc1)Nc1ccccc1CC[N+](=O)[O-]	-	-	-	-	-	-	.	.	.	.	.
COc1ccccc1Oc1ccc(N/C=C/C(=O)c2ccco2)cc1	-	55	-	85	-	57	88	89	100	81	76
Cc1ccc(C(=O)NC(C)C2CC3CCC2C3)c(C)c1 (stereo not drawn)	-	-	-	-	.	-	.	.	.	.	.
C=CCSc1nnc(-c2ccc(Cl)cc2Cl)o1	-	-	-	59.6	-	56.6	-	-	77.4	55.9	-
O=C(/C=C/c1cccc(O)c1)c1ccc(N2CCOCC2)cc1	-	-	-	78	-	74	-	-	-	-	51
SMILES	TRAIL sens C8	SENP8 block-1	SENP8 block-2	SENP6 block	PPC-1+TRAIL kill	SENP7 block	SENP8 confirm	SENP6 conf	SENP7 confirm	Casp3 SENP sel	SENP luc ctr
CCCC(C)NC(=O)c1sc2nc3n(c(=O)c2c1C)CCC3 (stereo not drawn)	-	-	-	-	-	-	.	.	.	.	.
Cc1cc(C)c(C(CC(=O)c2cccs2)C(C#N)C#N)c(C)c1 (stereo not drawn)	-	-	-	-	-	-	.	.	.	.	.
CN1CCN(C(=O)CCCN2C(=O)/C(=C/c3cccc(Br)c3)SC2=S)CC1	-	-	-	52	.	-	-	-	-	-	-
CN(C)c1ccc(/C=C/C(=O)c2ccc3c(c2)OCO3)cc1	-	88	-	91	.	88	95	94	101	83	66
COc1ccc(N2C(=S)N(C(=O)c3ccccc3)C(=Nc3ccccc3)C2=Nc2ccccc2)cc1	-	73.4	-	82.9	.	92.3	67.2	82.4	95.8	92.9	60.1
COc1cccc(C(=O)Nc2ccc3nc4n(c(=O)c3c2)CCCC4)c1	-	-	-	53	.	-	-	-	71	73	-
Brc1ccc(NC2=Nc3ccccc3CC2)cc1	-	-	-	-	-	-	.	.	.	.	.
O=c1c2c(nc3cc(-c4ccccc4)[nH]n13)CCS2	-	68.9	-	78.1	-	-	-	-	-	-	-
Cc1cccc(C)c1NC(=O)CN(C)C(=O)C(c1ccccc1)c1ccccc1	-	-	-	-	-	91	-	-	-	-	-
CCCNc1nc(N)nc(-c2cc(Cl)ccc2OC)n1	-	-	-	-	-	-	.	.	.	.	.
CC1Sc2ccc(S(=O)(=O)N3CCN(c4ccccc4)CC3)cc2NC1=O (stereo not drawn)	-	-	-	-	.	-	.	.	.	.	.
COc1cc(OC)cc(-c2nc3ccccc3c(=O)n2OC(=O)c2ccc(C)c(C)c2)c1	-	-	-	-	-	-	.	.	.	.	.
CCc1ccc(CNC(=O)CCCC(=O)n2nc(C)c3ccccc32)cc1	-	-	-	-	.	-	.	.	.	.	.
O=C(O)c1ccc(C(=O)Nc2cccc3ccccc23)c(C(=O)O)c1	-	-	-	67	.	57	-	-	-	-	-
